Source: PubChem (National Center for Advancing Translational Sciences (NCATS))
VP16 counter: VP16 counterscreen qHTS for inhibitors of ROR gamma transcriptional activity; Drosophila S2 Gal4-VP16 UAS-luciferase, luminescence, 20 h; Potency, µM (doses to about 53.6 µM), without a hit: at the highest dose activity, negative = inhibition, hits mostly inhibitors; 3.5% of 310,000 active; AID 2546, 2010;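 note: Gal4-VP16 expression switched on by copper sulfate through the metallothionein promoter; potency is the fitted concentration of half-maximal effect; nearly all actives have a fitted effect of over 50% in size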
TrxR1 substrate: qHTS Assay for Substrates of Mammalian Selenoprotein Thioredoxin Reductase 1 (TrxR1): qHTS; Potency, µM (doses to about 114 µM), inactives show top-dose activity change, negative = substrate turnover; Thioredoxin reductase 1, cytoplasmic (Rattus norvegicus), O89049; 0.01% of 390,000 active; purified TrxR1 substrate turnover, NADPH consumption readout; AID 588456, 2011; note: potency is the fitted concentration of half-maximal effect; nearly all actives have a fitted effect of over 50% in size
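Rat TrxR1, dispensed at 90 nM, was prereduced with 400 uM NADPH (final) for 5 min at ~22 deg C, then incubated with compound 15 min before 400 uM selenite. A first-read NADPH fluorescence drop versus no-compound background flagged substrates.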
rTrxR1 inhibitor: qHTS Assay for Inhibitors of Mammalian Selenoprotein Thioredoxin Reductase 1 (TrxR1): qHTS; 1% of 390,000 active; Thioredoxin reductase 1, cytoplasmic (Rattus norvegicus), O89049; recombinant rTrxR1, NADPH fluorescence consumption, selenite substrate; Potency, µM (doses to about 114 µM), inactives show top-dose activity change, negative = inhibition, actives largely listed as inhibitors; AID 588453, 2011; note: potency is the fitted concentration of half-maximal effect; nearly all actives have a fitted effect of over 65% in size
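Rat TrxR1 (90 nM in the dispensed reagent) was pre-reduced with 400 uM NADPH for 5 min at room temperature, then incubated with compound for 15 min. After 400 uM selenite was added, NADPH fluorescence (Ex 340/Em 450 nm) was followed for 8 min.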
GALK inh: qHTS Assay for Inhibitors of Human Galactokinase (GALK) | Purified GALK, Kinase-Glo residual ATP luminescence | Potency, µM (top dose mostly 57.5 µM), without a hit: top-dose activity change, negative = inhibition, usual class: inhibitors | 0.007% of 270,000 active | P51570; note: potency is the fitted concentration of half-maximal effect
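Compounds were pin-transferred into ATP buffer (35 uM final), then GALK plus galactose (5 nM, 100 uM final) was added. After 1 h at room temperature, Kinase-Glo Plus was added and luminescence read after 10 min.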
RORg inh: qHTS for inhibitors of ROR gamma transcriptional activity; 5.4% of 310,000 active; Nuclear receptor ROR-gamma (Mus musculus), P51450; Drosophila S2 Gal4-RORgamma UAS-luciferase reporter, 20 h; Potency, µM (doses to about 53.6 µM), without a hit: top-dose activity change, negative = inhibition, most hits filed as inhibitors; note: potency is the fitted concentration of half-maximal effect; nearly all actives have a fitted effect of over 60% in size
Target sequence (P51450 whole entry, looked up, the tested form may be a part): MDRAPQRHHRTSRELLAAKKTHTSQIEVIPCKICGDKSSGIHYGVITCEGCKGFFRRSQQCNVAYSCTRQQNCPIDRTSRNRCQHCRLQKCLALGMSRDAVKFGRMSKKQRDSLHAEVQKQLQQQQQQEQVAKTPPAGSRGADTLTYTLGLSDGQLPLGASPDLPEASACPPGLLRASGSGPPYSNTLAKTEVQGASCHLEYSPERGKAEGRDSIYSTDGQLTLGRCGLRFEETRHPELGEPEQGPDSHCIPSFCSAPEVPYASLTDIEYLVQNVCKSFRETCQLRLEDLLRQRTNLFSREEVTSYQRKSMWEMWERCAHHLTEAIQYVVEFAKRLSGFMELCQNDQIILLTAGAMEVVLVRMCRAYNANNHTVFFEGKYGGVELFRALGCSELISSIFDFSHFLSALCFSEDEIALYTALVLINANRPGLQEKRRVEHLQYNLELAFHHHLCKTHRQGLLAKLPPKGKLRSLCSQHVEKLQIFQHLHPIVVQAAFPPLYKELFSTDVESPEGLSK
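Drosophila Schneider cells stably carrying a metallothionein-driven Gal4 DBD–ROR gamma fusion and a UAS-Photinus luciferase reporter were exposed to compound for 1 hr, then induced with copper sulfate (700 uM final) for 20 hr at ambient temperature before luminescence reading.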
FBPA coupling cs: qHTS Assay for Inhibitors of Fructose-1,6-bisphosphate Aldolase from Giardia Lamblia: Coupling assay counterscreen. coupling enzyme system counterscreen, AmpLite Red fluorescence. activity change, negative = inhibition, % at 58.2 µM, hits read low. 0.67% of 290,000 active. AID 2472, 2010; in the data active = activity change below about -30%
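Coupling enzymes only (glyceraldehyde-3-phosphate) + compound, at 57.5 uM final, 10 min RT; add substrate/coupling/AmpLite Red mix, 20 min RT; fluorescence ex 525/em 598 nm. Actives flag coupling-system interference.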
* = called active by the depositor; ? = inconclusive; / = no result shown; [ ] = dose if it differs, or a comment. Rows were chosen to be rich in hits. Some 5.9% of all compounds tested hit in one or more screens of this group. Unless noted, calls come from the whole dose curve; as a rule, active = well fitted curve in the direction sought with a large enough effect; inconclusive = small, poorly fitted or top-dose-only effect, or another doubt; inactive = no such curve, though single readings can be large; an effect the other way counts as inactive or inconclusive. % is set by controls: 0 for no effect and ±100 for the full control effect.

SMILES	VP16 counter	TrxR1 substrate	rTrxR1 inhibitor	GALK inh	RORg inh	FBPA coupling cs
Cc1ccc(/C=C/C(=O)N2CCc3ccccc3C2)cc1	?	4.5%[57.1 µM]	17.6%[57.1 µM]	4.7%	17.8µM*	-5.1
O=C(CCCN1C(=O)/C(=C/c2ccccc2Cl)SC1=S)Nc1ccccn1	?	5.0%[57.1 µM]	-0.2%[57.1 µM]	0.6%	1.78µM*	-1.8
Cc1nn(Cc2ccc(F)cc2)c2sc(C(=O)Nc3nccs3)cc12	?	7.5%	12.6%	-0.7%	11.2µM*	4.4
COc1ccccc1CNC(=O)[C@@H](NC(=O)C1CCN(C(=O)[C@@H]2CCCN2)CC1)C(C)C	3.0%	6.3%	-8.7%	/	-0.9%	-0.6
COc1cccc(/C=N/n2c(C3CCCCC3)n[nH]c2=S)c1	10µM*	-3.0%	-5.8%	-3.0%	4.47µM*	-1.2
Cc1ccc(C(=O)NNC(=O)c2cccc(Br)c2)cc1	0.0%	-2.6%	19.0%	-0.9%	14.5%	-1.7
CCc1cccc(C)c1NC(=O)c1ccc(CN2CCc3ccccc3C2)cc1	-0.2%	0.9%	8.2%	1.2%	9.1%	-0.8
CCc1nn(C(C)C(=O)NC(C)CCc2ccco2)c(=O)c2cc3occc3n12 (stereo not given)	-24.9%	6.8%	0.6%[57.1 µM]	-0.1%	?	4.5
COC(=O)c1sccc1NC(=O)Nc1ccc(F)cc1	23.7%	-2.1%	5.7%	7.3%	?	/
CCn1cc(C2N3CC4(C)CN2CC(C)(C3)C4=O)c2ccccc21 (stereo not given)	8.0%	6.4%[57.1 µM]	18.2%[57.1 µM]	1.4%	1.6%	4.0
Cc1ccc(NC(=O)c2ccc(OC(=O)COc3ccc(Cl)cc3C)cc2)cc1	-4.7%	1.8%	11.8%	-1.8%	-4.9%	-1.7
CC(C)COn1c(=S)[nH]c2ccccc2c1=O	10µM*	-0.8%	2.4%	-0.9%	2.24µM*	1.0
C/C(=N\NC(=O)c1ccoc1C)c1cccc2ccccc12	-8.4%	2.3%	9.8%	0.0%	12.6µM*	-5.3
Oc1c(Cl)cccc1C=Nc1cc(C(F)(F)F)ccc1N1CCCC1	?	-7.8%	4.8%	2.2%	11.2µM*	2.1
CCOC(=O)c1nn(-c2ccccc2)c(=O)cc1OCC(=O)Nc1cc(C)ccc1OC	/	13.0%	28.5%	/	/	/
c1ccc(Cn2c(-c3cncs3)nc3ccccc32)cc1	20.0%	-9.1%	-18.3%	-0.1%	-25.7%	6.1
Cc1ccccc1C(=O)Nc1nnc(-c2ccncc2)o1	5.01µM*	5.3%[57.1 µM]	4.1%[57.1 µM]	-1.2%	2.82µM*	-2.1
CCOc1cc(/C=N/NC(=O)C(=O)Nc2cc(Cl)ccc2C)ccc1O	-23.5%	-1.8%	1.5%	1.7%	-21.1%	2.0
COc1ccc(CNc2ccc(C(=O)O)cc2)cc1	0.631µM*	4.5%	11.3%	-1.4%	1.26µM*	10.1
C/C(=N\NC(=O)C1COc2ccccc2O1)c1ccc(Cl)s1 (stereo not given)	17.8µM*	8.9%[57.1 µM]	20.2%[57.1 µM]	-3.1%	6.31µM*	2.8
CC(C1CC1)N(Cc1ccccc1)C(=S)Nc1cccc(C(F)(F)F)c1 (stereo not given)	?	-6.4%[57.1 µM]	-2.0%[57.1 µM]	1.2%	11.2µM*	-0.8
O=C1NC(=S)N(c2cccc(Cl)c2)C12CCCCC2	?	3.9%	11.0%	0.2%	12.6µM*	3.5
CCCCOc1cccc(C(=O)Nc2ccc(NC(=O)c3cccs3)cc2)c1	0.1µM*	16.8%	41.8%	6.0%	?	0.1
CC(=O)c1c(C)[nH]c(=S)c(C#N)c1-c1ccc(Cl)cc1	?	2.4%[57.1 µM]	-43.5%	-0.5%	?	12.4
COc1cc2sc(C)nc2c2ccccc12	-2.6%	-2.6%	4.4%	1.8%	-26.3%	-32.0*
SMILES	VP16 counter	TrxR1 substrate	rTrxR1 inhibitor	GALK inh	RORg inh	FBPA coupling cs
CCCc1nc(SCC(=O)Nc2cc(Cl)ccc2OC)c2c(=O)n(C)c(=O)n(C)c2n1	-4.0%	/	/	3.5%	3.3%	1.4
CN(C)/C=N/c1nc2ccc3c(c2s1)CCCC3	-4.9%	6.1%	4.7%	0.3%	10µM*	-3.5
O=C(NC(=S)NCCN1CCOCC1)c1ccccc1	-3.4%	-3.6%	3.6%	1.2%	?	3.9
CCOC(=O)c1cc2c(nc1N)CCCC2	-15.6%	177.8%	?	-2.3%	-15.4%	0.5
COc1cc(CN2CCc3nc(Nc4ccc5c(c4)OCCO5)ncc3C2)cc(OC)c1OC	/	0.8%[57.1 µM]	11.0%[57.1 µM]	/	/	/
CCN(CC)S(=O)(=O)c1ccc(N2CCN(c3ccccc3OC)CC2)c(N)c1	22.4µM*	-8.6%	2.6%	9.9%	?	0.7
O=C(CNC(=O)c1ccc(Br)cc1)c1ccccc1	-28.8%	-4.0%	10.2%	2.4%	12.6µM*	-0.3
NC(=S)N=Nc1c(O)n(Cc2ccc(Br)cc2)c2ccccc12	0.891µM*	-12.7%	8.1%[57.1 µM]	0.0%	0.794µM*	0.8
Cc1cc(OCc2n[nH]c(=S)n2-c2ccccc2)ccc1Cl	3.55µM*	-2.1%[57.1 µM]	?	2.1%	2.51µM*	3.7
O=S(=O)(c1ccc2nnn(O)c2c1)N1CCOCC1	/	-5.8%	56.2µM*	/	/	/
O=S(=O)(/N=C(/NC(=S)Nc1ccccc1)c1ccccc1)c1ccc(Cl)cc1	?	1.4%	?	4.2%	?	9.5
O=C(O)C1OC2OC3(CCCCC3)OC2C2OC3(CCCCC3)OC12 (stereo not given)	-7.7%	8.1%[57.1 µM]	17.0%[57.1 µM]	2.5%	20.0%	5.8
O=Nc1c(O)n(Cc2ccc(Cl)cc2)c2ccccc12	11.2µM*	3.6%[57.1 µM]	7.0%[57.1 µM]	2.8%	?	8.8
CN1CCC(=NNC(=O)COc2ccc(Cl)cc2)CC1	1.9%	-2.3%[57.1 µM]	-1.9%[57.1 µM]	1.2%	-19.8%	3.4
S=c1nc(Cc2ccccc2)[nH]c2ccccc12	6.31µM*	-7.5%	-20.1%	3.2%	2.82µM*	-0.3
Cc1ccc(C(=O)NCC(=O)Nc2cccc(S(=O)(=O)NC3=NCCCCC3)c2)cc1C	21.0%	3.6%[57.1 µM]	0.1%[57.1 µM]	-2.5%	-2.5%	1.2
COC(=O)[C@H](CO)NS(=O)(=O)c1ccc(C)cc1	/	4.9%	14.1%	/	/	/
Cc1c(O)c(=O)ccn1C	-6.1%	-0.2%	16.2%	-0.3%	-5.8%	-0.7
